Results from PubChem BioAssay.
Results filed as inconclusive are left out. Activity calls are given as the source filed them. No stated cut-off is given here; in the data, active means fluorescence slope change above about 50%; inconclusive means mostly about 31% to 49%; inactive means weaker than that.

Molecular target: ATP-dependent translocase ABCB1 (Homo sapiens) (UniProt P08183)
Test: MDR1 (ABCB1) efflux transporter inhibition, cell-based (AID 377)
Conditions: MDR1-expressing cells, fluorescent substrate accumulation slope; stronger effect = higher value; concentration not given here

Sequence of ATP-dependent translocase ABCB1 (Homo sapiens) (P08183 whole entry, looked up): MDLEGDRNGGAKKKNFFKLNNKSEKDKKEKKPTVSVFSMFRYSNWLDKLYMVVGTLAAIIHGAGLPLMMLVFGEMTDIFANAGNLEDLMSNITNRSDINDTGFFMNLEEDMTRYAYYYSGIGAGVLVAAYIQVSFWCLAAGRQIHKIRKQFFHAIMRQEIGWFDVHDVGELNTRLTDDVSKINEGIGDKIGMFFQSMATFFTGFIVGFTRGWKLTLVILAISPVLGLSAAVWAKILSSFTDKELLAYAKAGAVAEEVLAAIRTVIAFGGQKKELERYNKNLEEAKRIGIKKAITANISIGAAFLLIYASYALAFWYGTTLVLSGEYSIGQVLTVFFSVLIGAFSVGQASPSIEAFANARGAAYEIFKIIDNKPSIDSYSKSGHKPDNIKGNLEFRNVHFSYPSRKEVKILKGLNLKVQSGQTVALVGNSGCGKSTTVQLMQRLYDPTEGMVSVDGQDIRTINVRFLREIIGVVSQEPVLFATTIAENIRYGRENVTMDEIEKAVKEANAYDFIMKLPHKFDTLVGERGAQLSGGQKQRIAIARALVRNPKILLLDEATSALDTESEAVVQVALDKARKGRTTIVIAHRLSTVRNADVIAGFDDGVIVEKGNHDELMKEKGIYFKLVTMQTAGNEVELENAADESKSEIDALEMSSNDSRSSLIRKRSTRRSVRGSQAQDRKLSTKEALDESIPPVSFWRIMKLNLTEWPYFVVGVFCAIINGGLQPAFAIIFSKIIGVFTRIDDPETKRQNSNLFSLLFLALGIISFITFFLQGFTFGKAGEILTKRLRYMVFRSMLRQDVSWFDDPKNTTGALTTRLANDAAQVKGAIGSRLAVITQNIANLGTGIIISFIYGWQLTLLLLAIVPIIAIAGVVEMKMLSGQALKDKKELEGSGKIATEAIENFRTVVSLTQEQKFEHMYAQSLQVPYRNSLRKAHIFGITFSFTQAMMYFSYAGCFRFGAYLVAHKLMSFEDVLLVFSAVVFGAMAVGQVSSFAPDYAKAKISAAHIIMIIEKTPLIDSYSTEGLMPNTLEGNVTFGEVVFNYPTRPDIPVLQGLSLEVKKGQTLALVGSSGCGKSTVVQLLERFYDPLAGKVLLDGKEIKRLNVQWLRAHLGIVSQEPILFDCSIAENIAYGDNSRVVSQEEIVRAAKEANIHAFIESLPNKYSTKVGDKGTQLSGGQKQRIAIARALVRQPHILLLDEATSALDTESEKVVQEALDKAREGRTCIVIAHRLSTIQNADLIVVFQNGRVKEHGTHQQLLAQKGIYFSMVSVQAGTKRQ

For `CO[C@H]1/C=C/O[C@@]2(C)Oc3c(C)c(O)c4c(O)c(c(/C=N/N5CCN(C)CC5)c(O)c4c3C2=O)NC(=O)/C(C)=C\C=C\[C@H](C)[C@H](O)[C@@H](C)[C@@H](O)[C@@H](C)[C@H](OC(C)=O)[C@@H]1C`, the fluorescence slope change was 69.2% (active).
